# From PubChem BioAssay AID1347131 (National Center for Advancing Translational Sciences (NCATS), 2019)
# Screen size: about 410,000 compounds; about 2,000 (0.49%) were called active. Not shown: some 8% with an inconclusive outcome. Calls come from the whole dose curve; tested in HEK293 reporter line. Only a selection was taken, and actives are over-represented in it overall.
# Test: qHTS Assay for Foot and Mouth Disease Virus Antivirals: Primary Screen against the MLPCN compound library; note: nearly all actives have a fitted effect of over 55% in size
# Conditions: FMDV antiviral cell-based qHTS; series mostly up to 57.9 µM; activity, negative = inhibition: at the top concentration
# Potency is the fitted concentration of half-maximal effect.
SMILES,"activity, negative = inhibition",Potency
CN(C)c1ccc(C(=O)N2CCCC(CCC(=O)N3CCN(c4ccccn4)CC3)C2)cc1 (stereo not given),-31.5% (inactive),
COc1ccc2[nH]cc(CCNc3ncncc3-c3ccoc3)c2c1,,22.4 µM (active)
O=C1c2cccnc2Oc2ccc(Cl)cc2N1Cc1ccc(F)cc1,-37.2% (inactive),
Cc1ccsc1C(=O)Nc1ccc2c(c1)OCCO2,,22.4 µM (active)
CCCCn1c(=O)c(CCC(=O)OC(C)C(=O)Nc2cccc(Cl)c2Cl)nc2ccccc21 (stereo not given),-31.2% (inactive),
C=C[C@H](Cc1ccccc1)N(Cc1ccccc1)S(=O)(=O)N(Cc1ccccc1)[C@H](C=C)Cc1ccccc1,-45.3% (inactive),
Cc1occc1C(=O)NC1CCCN(Cc2ccc(Cl)cc2)C1 (stereo not given),-36.9% (inactive),
CCOC(=O)[C@H]1[C@H]2COc3ccccc3[C@@H]2N2C(=O)c3ccc(Cl)cc3NC(=O)[C@@]12C,-37.3% (inactive),
CCOC(=O)c1sc(NC(=O)c2ccc(S(=O)(=O)N3CCCCC3)cc2)nc1-c1ccccc1,-41.2% (inactive),
Cc1ccccc1-c1nc(CN2CCC(C(=O)NC3CCN(Cc4ccccc4)CC3)CC2)c(C)o1,-29.5% (inactive),
COc1cc(/C=C2/C(=O)ON=C2c2ccccc2)ccc1O,-45.4% (inactive),
COc1ccc(/C=C2\CN(Cc3ccccc3)C/C(=C\c3ccc(OC)cc3)C2=O)cc1,-34.8% (inactive),
COc1cccc(-c2cn3nc4c(nc3n2)CCCC4)c1,,10 µM (active)
O=C(Nc1ccc2nc3n(c(=O)c2c1)CCCCC3)c1cccc(C(F)(F)F)c1,-36.3% (inactive),
Cc1sc(NC(=O)c2ccccc2)c(C(=O)c2ccccc2)c1C,-34% (inactive),
O=S(=O)(c1ccc(Cl)cc1)c1nnn2c1nc(NC1CCCCC1)c1sccc12,-30.8% (inactive),
COc1cccc2sc(N3CCN(c4nc5ccccc5s4)CC3)nc12,-45.2% (inactive),
CCc1ccccc1NC(=O)Cn1nc(C)c2nn(-c3ccc(Cl)cc3)c(C)c2c1=O,-30.7% (inactive),
Cc1nc(-c2cccc(NC(=O)c3ccc(Cl)c(S(=O)(=O)N4CCCC4)c3)c2)cs1,-32.5% (inactive),
Cc1ccc(S(=O)(=O)Nc2nc(C)c(C)s2)cc1,101% (inactive),
C=CCN(c1ccc(C(=O)Nc2cccc(C)c2)cc1)S(C)(=O)=O,-30.9% (inactive),
COc1ccc(C(=O)Nc2nc3ccccc3s2)c(OC)c1,-99.7% (inactive),

SMILES,"activity, negative = inhibition",Potency
O=C(Nc1cccc(Cl)c1N1CCOCC1)c1cc([N+](=O)[O-])ccc1N1CCOCC1,-37.2% (inactive),
Cc1cc(C)c2sc(N(CCN(C)C)C(=O)c3c(F)cccc3F)nc2c1,-30.3% (inactive),
COc1ccccc1CN1C(=O)c2cccc3cccc(c23)C1=O,-31% (inactive),
COc1ccc(-c2cc3c(=O)n(CC(=O)Nc4cccc(Cl)c4)nc(C)n3n2)cc1,-34.4% (inactive),
Cc1ccc(-c2cc(-c3ccccc3)no2)c(O)c1,,5.01 µM (active)
COc1ccc(N=Nc2ccc3ccccc3c2)c(O)c1,,22.4 µM (active)
O=C1CC(c2ccco2)CC(O)=C1C=NCCN1CCN(C(=O)Nc2ccc(Cl)cc2)CC1 (stereo not given),-33.6% (inactive),
O=C(Oc1cccc(/C=N/Nc2nc(N3CCOCC3)nc(N3CCOCC3)n2)c1)c1ccco1,-35.2% (inactive),
COc1cc(/C=C(/C#N)c2nc3ccccc3[nH]2)ccc1OCC(=O)Nc1ccccc1C,-31.8% (inactive),
CC(C)(C)OC(=O)CNC(=O)c1[nH]cnc1C(=O)N[C@@H](CCCCNC(=O)OC(C)(C)C)C(=O)OC(C)(C)C,-33.6% (inactive),
CC(C)(C)C(=O)Nc1ccc(-c2nc3ccccc3s2)cc1,-67.5% (inactive),
COc1ccc(NC(=O)c2ccc(COc3ccccc3OC)o2)cc1OC,-31.3% (inactive),
COc1cc(NS(=O)(=O)c2cc(Br)cc3c2N(C(=O)C2CC2)CC3)cc(OC)c1,,12.6 µM (active)
CCOc1ccc(N(Cc2cc3cc(C)ccc3[nH]c2=O)C(=O)c2cccc(Cl)c2)cc1,-31.5% (inactive),
CN(C(=O)OC(C)(C)C)c1ccc(-c2nc3ccccc3s2)cc1,-100% (inactive),
CC(C)Oc1ccc(C(=O)Nc2nc3c(s2)CC(C(C)(C)C)CC3)cc1 (stereo not given),-30.1% (inactive),
CC(=O)c1cc(-c2ccccc2)n(CC(=O)Nc2ccc(C)c(C)c2)c1C,-30% (inactive),
C(=N\Nc1ccc2ccccc2n1)/c1ccc2c(c1)OCCO2,-52.8% (inactive),
Cc1ccc2nc(NC(=O)c3cc(-c4ccco4)nc4ccccc34)sc2c1,-32.7% (inactive),
COc1cccc2cc(C(=O)Nc3cccc(C)n3)c(=O)oc12,,8.91 µM (active)
CCOC(=O)C1(Cc2ccccc2)CCN(Cc2cccn2-c2cccnc2)CC1,-33.3% (inactive),
COc1cccc(-n2cnc3scc(-c4cccs4)c3c2=O)c1,-33.2% (inactive),

SMILES,"activity, negative = inhibition",Potency
c1ccc(-c2nc3ccccn3c2-c2ccccc2)cc1,-28.6% (inactive),
Cc1ccc(OCC(=O)Nc2ccc3c(c2)nc(CCNC(=O)c2ccco2)n3C)cc1,-39.6% (inactive),
CCN(CC)S(=O)(=O)c1cc(-c2nnc(Nc3ccc(OC)c(C(N)=O)c3)c3ccccc23)ccc1C,-31% (inactive),
COC(=O)c1ccc(CSc2ncnc3ccccc23)o1,-30.7% (inactive),
Cc1ccc(S(=O)(=O)N(C)CCCC(=O)N2CCN(c3ccccn3)CC2)cc1,,22.4 µM (active)
COc1ccc(/C=N/Nc2ccc(C(=O)O)cc2)cc1Br,-84.1% (inactive),
CCOc1cc(/C=C2\C(=O)N(c3ccc(C(N)=O)cc3)N=C2C)ccc1OC(=O)c1cccs1,-38% (inactive),
CN(C)c1ccc(/C=C/c2ccc3ccccc3n2)cc1,-100% (inactive),
COc1ccc(C)cc1NC(=O)CN(C)S(=O)(=O)c1cc(C)ccc1OC,-34.7% (inactive),
CC(=O)c1cccc(NC(=O)CNC(=O)c2cc3ccccc3o2)c1,-36.7% (inactive),
N/C(=N\N=C\c1ccc2c(c1)OCO2)c1nonc1N,,17.8 µM (active)
COc1ccc([N+](=O)[O-])cc1NC(=O)C(C)OC(=O)C1CCCC1 (stereo not given),-48.6% (inactive),
CC(C)(C)n1ncc2c(=O)n(Cc3c(Cl)cccc3Br)cnc21,-48.1% (inactive),
CCCCn1c(N)c(N(CCC(C)C)C(=O)c2ccc3c(c2)OCO3)c(=O)[nH]c1=O,-42% (inactive),
Cc1ccc2[nH]c(C(=O)N3CCCCC3)cc2c1,100% (inactive),
Cc1cc(C)cc(NC(=S)N2CCN(C(=O)c3ccco3)CC2)c1,-42.2% (inactive),
FC(F)C(F)(F)Oc1cccc(Nc2nccn3c(-c4ccc5ccccc5c4)cnc23)c1,-35.9% (inactive),
COc1ccc(-c2nsc3c(N4CCCC4)ncnc23)cc1,,22.4 µM (active)
C/C(=N\NC(=O)c1cc(-c2cccs2)nc2ccccc12)c1ccccn1,-31.1% (inactive),
Cc1cccc(/C(N)=N/OC(=O)c2ccc(Cl)cc2Cl)c1,,20 µM (active)
CC(C)Oc1ccc(CN2CCC2(C)C(=O)Nc2cccc(Oc3ccccc3)c2)cc1 (stereo not given),-33.4% (inactive),
